# The panel holds about 83,000 compounds, 20% with a hit somewhere; the sample as a whole holds those more often.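 Cells were grown in 96-well plates and exposed to the test compound at a single concentration for 48 hours; results are reported as percent growth, with values below 10 considered active.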 Values without a mark were called inactive. Activity calls are given as the source filed them.
# Tests used:
# Test in all cases: NCI-60 one-dose screen, 48 h (100 = growth as untreated, 0 = no growth, -100 = all killed)
# [1] = test system: HCT-15 colon; conditions: 10 µM unless noted
# [2] = test system: HT29 colon; conditions: 10 µM unless noted
# [3] = test system: SNB-75 CNS; conditions: 10 µM unless noted
# [4] = test system: SNB-19 CNS; conditions: 10 µM unless noted
# [5] = test system: U251 CNS; conditions: 10 µM unless noted
# [6] = test system: PC-3 prostate; conditions: 10 µM unless noted
# [7] = test system: SK-MEL-5 melanoma; conditions: 10 µM unless noted
# [8] = test system: UACC-62 melanoma; conditions: 10 µM unless noted
# [9] = test system: LOX IMVI melanoma; conditions: 10 µM unless noted
# [10] = test system: SK-MEL-28 melanoma; conditions: 10 µM unless noted
# [11] = test system: SK-MEL-2 melanoma; conditions: 10 µM unless noted
# [12] = test system: EKVX NSCLC; conditions: 10 µM unless noted
# [13] = test system: SN12C renal; conditions: 10 µM unless noted
# [14] = test system: UO-31 renal; conditions: 10 µM unless noted
# [15] = test system: TK-10 renal; conditions: 10 µM unless noted
# [16] = test system: ACHN renal; conditions: 10 µM unless noted
# [17] = test system: CAKI-1 renal; conditions: 10 µM unless noted
# [18] = test system: A498 renal; conditions: 10 µM
# [19] = test system: HL-60(TB) leukemia; conditions: 10 µM unless noted
# [20] = test system: CCRF-CEM leukemia; conditions: 10 µM unless noted
Structure (SMILES),growth [1],growth [2],growth [3],growth [4],growth [5],growth [6],growth [7],growth [8],growth [9],growth [10],growth [11],growth [12],growth [13],growth [14],growth [15],growth [16],growth [17],growth [18],growth [19],growth [20]
COc1ccc(/C=C\c2cc(OC)c(OC)c(OC)c2)cc1OCC(=O)Nc1nc2ccc(F)cc2s1,45%,39.9%,15.6%,72.6%,21.2%,40.4%,-0.28% (active),32.4%,19.1%,69.5%,68.8%,57.7%,42.4%,0.455% (active),17.5%,25%,16.9%,29.5%,33.7%,40.4%
CC12CC=CCC1CCC1C2CCC2(C)C(c3ccc(=O)oc3)CCC12O (stereo not given),-66.3% (active),-44.7% (active),-61.7% (active),-98.3% (active),-73.3% (active),-6.92% (active),-47.5% (active),-72.9% (active),-78% (active),-33.8% (active),-33.6% (active),-85.1% (active),-13.1% (active),-91.4% (active),-62.2% (active),-90% (active),-57% (active),-22.7% (active),-14% (active),1.08% (active)
N#C[Se]Cc1cc(-c2ccccc2)n(-c2ccc(S(N)(=O)=O)cc2)n1,4.73% (active),-27% (active),-38.3% (active),-100% (active),-61.2% (active),-13.1% (active),-76.6% (active),-9.79% (active),-69.4% (active),-58.8% (active),-35.9% (active),-1.91% (active),6.49% (active),-25.6% (active),-29.7% (active),1.16% (active),0.316% (active),-61.4% (active),-44.5% (active),-16.4% (active)
CC(C)(N)Cc1ccccc1,105%,97.2%,103%,108%,105%,88.9%,116%,107%,103%,116%,108%,99.1%,108%,84.7%,96.5%,106%,97.6%,111%,94.9%,100%
COC(=O)[C@@H](C)C[C@H](Cc1ccccc1)NC(=O)c1csc([C@@H](C[C@H](C(C)C)N(C)C(=O)[C@@H](NC(=O)[C@H]2CCCCN2C)C2CC2)OC(C)=O)n1,12.3%,-12.4% (active),32.3%,38%,13.6%,27.2%,-50.1% (active),60%,8.42% (active),60.3%,5.26% (active),42.3%,43.5%,39%,38.6%,19.6%,36.9%,2.41% (active),-26.3% (active),7.66% (active)
COc1cc(C=C2c3ccccc3C(=O)c3ccccc32)ccc1OCCCCOc1cc2c(cc1OC)C(=O)N1CCCC1C=N2 (stereo not given),-75.6% (active),-64.6% (active),-90.9% (active),-89.2% (active),-100% (active),-45.9% (active),-92.4% (active),-90.1% (active),-100% (active),-82.8% (active),-79.6% (active),-49.8% (active),-68.6% (active),-96% (active),-70.2% (active),-62.8% (active),-75.5% (active),-78.6% (active),-21.3% (active),-24% (active)
ClCCN(CCCl)c1nc(Cl)c(C2CC(c3ccccc3)=NN2c2cc(Cl)cc(Cl)c2)s1 (stereo not given),104%,101%,96.4%,98.7%,99.4%,93.7%,102%,92.9%,99.2%,106%,103%,101%,95.2%,89.6%,109%,96.1%,83.4%,116%,105%,102%
C1CCC([PH+](C2CCCCC2)C2CCCCC2[PH+](C2CCCCC2)C2CCCCC2)CC1.O=C(C1[CH-]CCCC1)C1CCCC[N-]1.[Au] (stereo not given),2.02% (active),-43.7% (active),-6.22% (active),-95.2% (active),-84.1% (active),-6.85% (active),-98.8% (active),-85.8% (active),-95.9% (active),-69.5% (active),-52.6% (active),-53.2% (active),-52.3% (active),-87.9% (active),-47.7% (active),-74.6% (active),-57.4% (active),-51.3% (active),-39.2% (active),2.64% (active)
CC(C)COC(C[N+](=O)[O-])C(Cl)(Cl)Cl (stereo not given),105%,106%,90.4%,106%,95.7%,91%,112%,101%,103%,99.4%,115%,97.2%,105%,97.2%,105%,107%,102%,84.6%,93%,113%
O=P1(NCCCl)OCCCN1CCCl (stereo not given),98.9%,103%,115%,111%,117%,93.7%,112%,107%,99.8%,116%,99.6%,105%,101%,87.5%,97.7%,98.8%,99%,108%,100%,99.1%
O=C1C(Cl)=C(N2CCOCC2)C(=O)c2ccccc21,71.5%,116%,102%,116%,67%,71.9%,92%,105%,76.7%,118%,119%,96.9%,105%,51.8%,127%,78.4%,6.93% (active),93.8%,-36.6% (active),-27.6% (active)
O=C(CN1CCN(C(=O)c2ccco2)CC1)Nc1ccc(Cl)cc1C(=O)c1ccccc1Cl,81.9%,89.4%,67.8%,99.2%,91.3%,73.9%,51.1%,58.5%,79.9%,110%,46.6%,94.3%,105%,35.3%,132%,81.3%,91.7%,83.8%,49.4%,163%
N#CC1(c2ccccc2)CCN(Cc2ccccc2)CC1,94.1%,101%,121%,114%,107%,84.2%,102%,110%,102%,122%,99.6%,96.2%,114%,108%,88.4%,98%,94.7%,64.8%,102%,86.3%
COc1ccc(/C(C)=C(\c2ccc(OCCN3CCOCC3)cc2)c2ccc(OC(=O)Cc3ccccc3)cc2)cc1,98.5%,92.4%,121%,111%,102%,94.5%,106%,106%,103%,108%,96.1%,97.7%,107%,97%,108%,101%,97.5%,108%,118%,98.3%
COc1cccc2c1c(C(=O)c1ccco1)cn2Cc1ccc(F)cc1,103%,118%,121%,119%,112%,105%,96.3%,78.3%,109%,123%,73.8%,172%,72.4%,77.1%,143%,107%,184%,135%,162%,177%
